High-throughput results as filed in PubChem.
A selection: hits, their analogues and other compounds. The true share with any hit is near 4.8%.
hcDAF12 agonist: H. contortus DAF-12 nuclear receptor activators, primary screen, cell-based, luminescence, HEK293, lit1-tk-luc reporter | HEK293 hcDAF-12 lit1-tk-luc reporter; 0% DMSO, 100% Δ7-dafachronic acid | activation, % at 6.8 µM | 370,000 compounds, 1.4% hits | AID 652067, 2013;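 active = activation above the mean of all tested compounds plus 3 SD, cut at about 5.5% in these data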
ssDAF-12 act: S. stercoralis DAF-12 nuclear receptor activators, primary screen, cell-based, luminescence, HEK293, GRIP1 co-expression, lit1-tk-luc; AID 652126, 2013; Nuclear hormone receptor DAF-12 (Strongyloides stercoralis); 370,000 compounds, 1% hits; activation, % at 6.8 µM; HEK293 ssDAF-12/GRIP1 lit1-tk-luc reporter; % of 3 µM dafachronic acid response;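 active = activation above the mean over all tested compounds plus 3 SD, cut at about 0.9% in these data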
hgDAF12 agonist: H. glycines DAF-12 receptor agonists, primary screen, cell-based, luminescence, HEK293, GAL4 fusion, UAS-luciferase. HEK293 GAL4-hgDAF12 UAS-luciferase reporter, agonist luminescence; normalized to butyrate control. activation, % at 6.8 µM. 370,000 compounds, 1.8% hits;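 active = activation above a cutoff set at the mean of all screened compounds plus 3 SD, cut at about 10% in these data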
DAX1 inh-1: DAX1 (NR0B1) inhibitors on StAR promoter, primary screen, cell-based, luminescence, SF-1 (NR5A1), full-length DAX-1; HEK293T StAR-luciferase reporter, SF-1/DAX-1 repression relief; inhibition, % at 6.8 µM; 370,000 compounds, 1.1% hits;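 active = inhibition above the mean over all tested compounds plus 3 SD, cut at about 3.6% in these data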;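 note: higher inhibition means more luminescence from relief of DAX-1 repression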
Rev-erbA mod: modulators of Rev-erb alpha DNA binding, primary screen, biochemical, FITC-DNA, fluorescence polarization, uHTS; Nuclear receptor subfamily 1 group D member 1 (Homo sapiens), P20393; Rev-erbα–FITC-DNA binding, 90 min; activity, % at 10 µM; 370,000 compounds, 0.79% hits;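 active = activity above about 14%, limit read from the data; passing the limit was not always enough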
DAX1 inh-2: DAX1 (NR0B1) inhibitors, primary screen, cell-based, HEK293, Gal4-DAX1, luciferase luminescence; inhibition, % at 6.75 µM; HEK293 Gal4-DAX1 luciferase reporter; Nuclear receptor subfamily 0 group B member 1 (Homo sapiens), P51843; AID 504766, 2011; 340,000 compounds, 0.99% hits;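 active = inhibition above the mean over all tested compounds plus 3 SD, cut at about 4.2% in these data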;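 note: inhibition shows as a rise in luminescence from relieved DAX1 repression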
Target sequence (P51843 207-470 limits assumed): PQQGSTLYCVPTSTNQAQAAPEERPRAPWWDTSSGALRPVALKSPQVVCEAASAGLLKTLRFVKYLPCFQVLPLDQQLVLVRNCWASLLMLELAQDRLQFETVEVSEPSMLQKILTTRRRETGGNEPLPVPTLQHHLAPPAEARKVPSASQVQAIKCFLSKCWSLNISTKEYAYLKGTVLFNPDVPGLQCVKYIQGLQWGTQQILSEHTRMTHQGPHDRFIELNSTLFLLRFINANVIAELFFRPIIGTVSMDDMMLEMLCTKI
LXRb hcDAF ctr: LXR agonists, Gal4 luciferase reporter, confirmation, counter-screen for hcDAF-12 agonist project, cell-based, luminescence, HEK293, H. contortus campaign. shares compounds with hcDAF12 agonist. HEK293 Gal4-LXR tk-luc reporter, 24 h; normalized: DMSO 0%, positive control 100%. activation, % at 6.8 µM. 3,400 tested, under 10 active. AID 743027, 2013;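 active = mean percent activation of the reporter above a cutoff set as the average over tested compounds plus their standard deviation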
Target sequence (P55055 whole entry, looked up, the tested form may be a part): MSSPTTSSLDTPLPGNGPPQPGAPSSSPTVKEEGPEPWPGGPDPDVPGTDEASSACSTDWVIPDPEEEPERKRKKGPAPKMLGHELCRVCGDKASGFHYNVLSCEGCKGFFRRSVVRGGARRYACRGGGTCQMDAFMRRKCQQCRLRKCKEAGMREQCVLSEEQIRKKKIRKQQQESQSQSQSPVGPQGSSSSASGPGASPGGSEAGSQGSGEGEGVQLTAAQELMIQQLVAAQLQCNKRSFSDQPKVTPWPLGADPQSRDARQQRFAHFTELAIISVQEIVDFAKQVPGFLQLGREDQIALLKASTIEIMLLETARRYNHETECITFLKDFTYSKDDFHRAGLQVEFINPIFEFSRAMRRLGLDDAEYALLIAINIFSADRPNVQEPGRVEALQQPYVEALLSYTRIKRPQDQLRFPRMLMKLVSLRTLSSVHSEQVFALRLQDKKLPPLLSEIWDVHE
hcDAF12 conf: H. contortus DAF-12 receptor agonists, confirmation, cell-based, luminescence, HEK293, lit1-tk-luc, triplicate. shares compounds with hcDAF12 agonist. AID 743032, 2013. 3,400 compounds, 61% hits. activation, % at 6.8 µM. HEK293 hcDAF-12 lit1-tk-luc reporter; % of Δ7-dafachronic acid response;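 active = mean activation across triplicate tests above the threshold derived from the earlier primary screen, cut at about 5.5% in these data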
Of the large screens only hits and unclear results are named; the others gave an inactive call (follow-up assays come after a bar, where shown).

O=C(CSc1nnc(-c2cccc(F)c2)o1)N1CCOCC1	none
CCOC(=O)c1c(C)nc(C)c(C(=O)OCC)c1-c1ccccc1	none (no result: hcDAF12 agonist, ssDAF-12 act, hgDAF12 agonist, DAX1 inh-1)
Clc1ccccc1-c1nc(-c2cccnc2)no1	hcDAF12 agonist 8.1, ssDAF-12 act 1.3 | LXRb hcDAF ctr inactive | hcDAF12 conf 8.1
CN(C)c1ccc(P(=O)(Nc2ccc([N+](=O)[O-])cc2)N2CCOCC2)c(NC(=O)c2cccs2)c1 (stereo not given)	hcDAF12 agonist 8.0 | LXRb hcDAF ctr inactive | hcDAF12 conf inactive
Oc1ccccc1-c1cc(-c2ccco2)[nH]n1	hcDAF12 agonist 7.6, hgDAF12 agonist 11.7 | LXRb hcDAF ctr inactive | hcDAF12 conf 9.2
O=c1[nH]c2cc3c(cc2cc1CN(Cc1ccccc1)Cc1nnnn1Cc1ccco1)OCCO3	hcDAF12 agonist 8.3 | LXRb hcDAF ctr inactive | hcDAF12 conf inactive
O=C(Nc1ccccc1)Nc1nnc(-c2cccs2)s1	hcDAF12 agonist 6.6 | LXRb hcDAF ctr inactive | hcDAF12 conf inactive
CCCCC1O[C@@H](C)[C@@H]2CN3CCc4c([nH]c5ccccc45)[C@@H]3C[C@@H]2N1C (stereo not given in full)	none (no result: DAX1 inh-2)
Cc1cccc(Nc2nc(-c3cccs3)cs2)n1	hcDAF12 agonist 19.5, ssDAF-12 act 4.0, hgDAF12 agonist 16.9, DAX1 inh-2 4.7 | LXRb hcDAF ctr inactive | hcDAF12 conf 16.9
COc1ccccc1C(=O)n1ccc2ccc(-c3ccc4ccn(Cc5ccccc5)c4c3)cc21	none (no result: DAX1 inh-2)
Cc1cc(NCCCn2ccnc2)n2ncc(-c3ccc(Cl)cc3)c2n1	hcDAF12 agonist 15, ssDAF-12 act 1.7, hgDAF12 agonist 19, DAX1 inh-1 3.8 | LXRb hcDAF ctr inactive | hcDAF12 conf 19
COC(=O)CSc1ccc2nnc(-c3ccc(OC)c(OC)c3)n2n1	none
O=C(CN1C(=O)C2(OCCCO2)c2ccccc21)NCc1ccc2ccccc2c1	none (no result: DAX1 inh-2)
Cc1cc(C)cc(C(=O)OCCN(C)C2CN(Cc3cn(Cc4cccc(F)c4)nn3)S(=O)(=O)C2)c1 (stereo not given)	none (no result: DAX1 inh-2)
CC(C)(C)C(=O)CN1C(=O)NC2(CCOc3ccccc32)C1=O (stereo not given)	hcDAF12 agonist 8.0, DAX1 inh-1 3.7 | LXRb hcDAF ctr inactive | hcDAF12 conf inactive
O=C(O)c1cccc(N/N=C/c2sc(N3CCOCC3)nc2-c2ccccc2)c1	hcDAF12 agonist 7.5 | LXRb hcDAF ctr inactive | hcDAF12 conf inactive
COc1cccc(C(=O)Nc2ccc(NC(=O)C3C4C=CC(C4)C3C(=O)O)cc2)c1 (stereo not given)	hcDAF12 agonist 12.3, ssDAF-12 act 1.0, hgDAF12 agonist 10.5 | LXRb hcDAF ctr inactive | hcDAF12 conf inactive
CN(C)CCNC(=O)C(=O)C1C(=O)Nc2ccccc21 (stereo not given)	hcDAF12 agonist 8.0, ssDAF-12 act 0.9 (no result: DAX1 inh-2) | LXRb hcDAF ctr inactive | hcDAF12 conf inactive
N/C(=N\N=C\c1ccc(O)cc1)c1nonc1N	hcDAF12 agonist 7.9, hgDAF12 agonist 15.6 | LXRb hcDAF ctr inactive | hcDAF12 conf inactive
O=C(/C=C/[C@H]1O[C@@H](n2ccc(=O)[nH]c2=O)[C@H](O)[C@@H]1O)NCCCc1ccccc1	none (no result: DAX1 inh-2)
COc1ccc(-c2ccc3c(c2)c(Sc2ccccc2)c(-c2ccccc2)n3C)cc1	none (no result: DAX1 inh-2)
c1ccc2c(c1)CCCN2Cc1nnc2n1CCCCC2	hcDAF12 agonist 7.7, ssDAF-12 act 1.0 | LXRb hcDAF ctr inactive | hcDAF12 conf inactive
O=c1cc[nH]c2c1ccc1c(=O)cc[nH]c12	none
COc1ccc(C(OCC(O)CN2CCC(O)CC2)c2ccc(OC)cc2)cc1 (stereo not given)	hcDAF12 agonist 10 | LXRb hcDAF ctr inactive | hcDAF12 conf inactive
CC(C)(C)c1nnc(NC(=O)c2ccc3c(c2)OCO3)s1	none
Cc1onc(-c2c(Cl)cccc2Cl)c1NC(=O)NN(C)C	none
CSc1ccccc1OCc1cc(C(=O)NC2CCc3ccccc32)no1 (stereo not given)	hcDAF12 agonist 7.6 | LXRb hcDAF ctr inactive | hcDAF12 conf inactive
O=C(Nc1ccc(N2CCOCC2)c(Cl)c1)c1ccc(-n2cnnc2)cc1	none
O=C1CCCC2=C1Sc1ccccc1N2	hcDAF12 agonist 7.8 (no result: DAX1 inh-2) | LXRb hcDAF ctr inactive | hcDAF12 conf inactive
Nc1ccc(-c2nc3ccc(-c4nc5ccccc5o4)cc3[nH]2)cc1	none
CC1(C)CC(=O)N(CC(=O)N2CCN(c3cccc(Cl)c3Cl)CC2)c2ccccc2S1(=O)=O	none (no result: DAX1 inh-2)
CC(=O)c1c(C)[nH]c(C(=O)Nc2ccc(S(=O)(=O)N(C)C)cc2)c1C	none
CO[C@H]([C@H](C)/C=C/N(C)C=O)[C@@H](C)C(=O)CC[C@H](C)[C@H](O)[C@H](C)[C@H]1OC(=O)/C=C/C(C)=C/C[C@H](O)C[C@@H]2C=CC[C@@H](C[C@H](OC)[C@@H](C)[C@@H](OC)C[C@@H](OC)[C@@H]1C)O2	none (no result: DAX1 inh-1, DAX1 inh-2)
CC(CC(=O)N1CCc2ccccc21)n1cccn1 (stereo not given)	hcDAF12 agonist 11 | LXRb hcDAF ctr inactive | hcDAF12 conf 5.7
CN(C)c1nc(C(=O)Nc2ccccc2)nc(N(C)C)n1	hcDAF12 agonist 6.7 | LXRb hcDAF ctr inactive | hcDAF12 conf inactive
COC(=O)[C@]12C[C@H](CC(=O)NCc3ccc(C)o3)C(=O)N(Cc3ccc(Cl)cc3Cl)C1=C[C@H](C(C)C)O[C@@H]2C1CC1	none (no result: DAX1 inh-2)
O=S(=O)(c1cccs1)N1CN(CC2CCCO2)c2nc3ccccc3nc21 (stereo not given)	none
CCCCn1nnc(NC(=O)c2cc3ccccc3o2)n1	none
O=C(/C(=C(\[O-])c1ccccc1)[n+]1ccc2ccccc2c1)c1ccc(Cl)cc1	hcDAF12 agonist 9.8 | LXRb hcDAF ctr inactive | hcDAF12 conf inactive
COC(=O)c1[nH]c2c(c1C)C(=O)CC(c1ccccc1)C2 (stereo not given)	none
CC(C)c1[nH]nc2c1C(C(C)C)C(C#N)=C(N)O2 (stereo not given)	hcDAF12 agonist 6.9, ssDAF-12 act 1.3 | LXRb hcDAF ctr inactive | hcDAF12 conf 7.8
